Reference: PubChem BioAssay (NCATS)
Inconclusive results are not listed. Where a call stands in place of a potency, no number is given. The source made the active and inactive calls. The call rests on the fitted dose curve; in most records, active means well fitted cell-killing curve with a large enough effect; inconclusive means small, poorly fitted or top-dose-only effect, or effect the other way; inactive means flat fitted curve, though single readings scatter.
Potency means the concentration at half of the fitted maximal effect.

What follows are compounds tested on PA-1 (assay: Primary qHTS to identify gynecologic anti-cancer compounds using libraries of approved drugs and bioactive compounds (AID 1345084; further: nearly all actives have a fitted effect of over 55% in size)). Details: Gynecologic cancer cell panel viability, ATPlite luminescence, 48 h; series mostly up to 57.5 µM.
In short: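 Luminescence from the ATPlite ATP-monitoring reagent indicates viable cell number; lower signal means cytotoxicity. Cells received compound 16 h after seeding and were exposed for 48 h across five concentrations.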
CC(C)NNC(=O)c1ccncc1 was tested, and the Potency was “inactive”. For CCN(CC)CCNC(=O)c1cc(S(C)(=O)=O)ccc1OC, the Potency was “inactive”. With c1cnc(N2CCN(Cc3ccc4c(c3)OCO4)CC2)nc1 the Potency was “inactive”. For NC1=NCC2c3ccccc3Cc3ccccc3N12 (centres undefined), the Potency was “inactive”. CCCCCN(CCCCC)C(=O)C(CCC(=O)O)NC(=O)c1ccc(Cl)c(Cl)c1 (centres undefined) was tested, and the Potency was “inactive”. OCCN1CCN(CCCN2c3ccccc3C=Cc3ccccc32)CC1 was tested, and the Potency was “inactive”. CN1C(=O)CC[C@H]1c1cccnc1 was tested, and the Potency was “inactive”. With CCC(=O)c1ccc2c(c1)N(CCCN(C)C)c1ccccc1S2 the Potency was “inactive”. In the case of C[C@]12CC[C@@H]3c4ccc(O)cc4C[C@@H](CCCCCCCCCS(=O)CCCC(F)(F)C(F)(F)F)[C@H]3[C@@H]1CC[C@@H]2O (some centres undefined), the Potency is reported as “inactive”. In the case of CCCN1C[C@H](CSC)C[C@@H]2c3cccc4[nH]cc(c34)C[C@H]21, the Potency is reported as “inactive”. CC1=NS(=O)(=O)c2cc(Cl)ccc2N1 was tested, and the Potency was “inactive”. O=C(O)CN(CCN(CC(=O)O)CC(=O)O)CCN(CC(=O)O)CC(=O)O was tested, and the Potency was “inactive”. In the case of c1cc(CN2CCCCC2)cc(OCCCNc2nc3ccccc3s2)c1, the Potency is reported as “inactive”. C[C@H](CS)C(=O)N1CCC[C@H]1C(=O)O was tested, and the Potency was “inactive”. In the case of CCc1c(C)[nH]c2c1C(=O)C(CN1CCOCC1)CC2 (centres undefined), the Potency is reported as “inactive”. With CNCCCN1c2ccccc2CCc2ccccc21 the Potency was “inactive”. With Cc1ccc(/C(=C\CN2CCCC2)c2ccccn2)cc1 the Potency was “inactive”. With NC(N)=N/N=C/c1c(Cl)cccc1Cl the Potency was “inactive”. In the case of CC[N+](C)(C)c1cccc(O)c1, the Potency is reported as “inactive”. Cc1ccc(Cl)c(Nc2ccccc2C(=O)O)c1Cl was tested, and the Potency was “inactive”. For CN1C[C@H](C(=O)N[C@]2(C)O[C@@]3(O)[C@@H]4CCCN4C(=O)[C@H](Cc4ccccc4)N3C2=O)C[C@@H]2c3cccc4[nH]cc(c34)C[C@H]21, the Potency was “inactive”. In the case of O=C(CCCN1CCC(O)(c2cccc(C(F)(F)F)c2)CC1)c1ccc(F)cc1, the Potency is reported as “inactive”. With C[n+]1cc2c3c(ccc2c2ccc4cc5c(cc4c21)OCO5)OCO3 the Potency was 5.01 µM (active). CCCN(CCC)C(=O)C(CCC(=O)O)NC(=O)c1ccccc1 (centres undefined) was tested, and the Potency was “inactive”. For CC1=C(C)C(=O)C(CCCCC#CCCCC#CCO)=C(C)C1=O, the Potency was “inactive”. With Cc1cc(C)c(/C=C2\C(=O)Nc3ccccc32)[nH]1 the Potency was “inactive”. For COC(=O)[C@H]1[C@H]2C[C@@H]3c4[nH]c5cc(OC)ccc5c4CCN3C[C@H]2C[C@@H](OC(=O)c2cc(OC)c(OC)c(OC)c2)[C@@H]1OC, the Potency was “inactive”. For CCN(CC)CCCN(c1ccccc1)C1Cc2ccccc2C1, the Potency was “inactive”. In the case of CCOC(=O)c1cnc2c(cnn2CC)c1NN=C(C)C, the Potency is reported as “inactive”. In the case of COCC(=O)O[C@]1(CCN(C)CCCc2nc3ccccc3[nH]2)CCc2cc(F)ccc2[C@@H]1C(C)C, the Potency is reported as “inactive”. NC(N)=NC(=O)Cc1c(Cl)cccc1Cl was tested, and the Potency was “inactive”. For COc1ccc([C@@H]2Sc3ccccc3N(CCN(C)C)C(=O)[C@@H]2OC(C)=O)cc1, the Potency was “inactive”. For CN(C)CC[C@@H](c1ccc(Br)cc1)c1ccccn1, the Potency was “inactive”. For CC(N=C(NC#N)Nc1ccncc1)C(C)(C)C (centres undefined), the Potency was “inactive”.
